Source: PubChem BioAssay (Broad Institute)
Tcruzi prolif: T. cruzi intracellular proliferation inhibitors, primary screen, cell-based, beta-gal Tulahuen parasites, NIH3T3 host, luminescence. T. cruzi beta-gal in NIH3T3, GalScreen luminescence, 90 h. inhibition, % at 8.34 µM. 77,000 compounds, 5.9% hits;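 active means mean inhibition above about 93%, with at least 55% of replicates each passing it, limit read from the data, passing the limit was not always enough; inconclusive means only one of those two conditions holds; inactive means neither condition holds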
C diff growth: C. difficile growth inhibitors, primary screen, HTS; Clostridium difficile clinical isolate growth, OD600, 24 h; hits give low values; growth activity, negative = inhibition, % at 16 µg/mL (by protocol); 86,000 compounds, 0.25% hits;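 active means mean growth activity at or below -80% and every replicate also at or below -80%; inconclusive means mean at or below -80% but some replicate above -80%; inactive means mean growth activity above -80%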
Pf Dd2 growth: P. falciparum Dd2 growth inhibitors, primary screen, SYBR Green fluorescence, single dose replicates. 72 h; hits give low values. activity change, % at 10 µM. 94,000 compounds, 2.3% hits. AID 1159554, 2015; in the data active means activity change below about -80%; inconclusive means no clear call, values can overlap the other calls
Hits are given with their value; . = inactive; ? = inconclusive; / = no result shown. A selection: hits, their analogues and other compounds. The true share with any hit is near 6.8%.

SMILES | Tcruzi prolif | C diff growth | Pf Dd2 growth
C[C@H]1CN([C@@H](C)CO)C(=O)c2cc(NC(=O)CCC(F)(F)F)ccc2O[C@@H]1CN(C)Cc1ccc(C(=O)Nc2ccccc2N)cc1 | / | . | -86
CO[C@@H]1CN(C)C(=O)c2ccc(NC(=O)c3nc4ccccc4s3)cc2OC[C@@H](C)N(Cc2ccncc2)C[C@H]1C | / | / | -97
C[C@@H]1CN([C@H](C)CO)C(=O)c2cc(NC(=O)Nc3cccc4ccccc34)ccc2O[C@@H](C)CCCCO[C@@H]1CN(C)S(=O)(=O)c1cccs1 | . | / | -88.4
COc1ccc(S(=O)(=O)N2CCCCN3[C@H](CO)[C@@H](c4ccc(C#CCC(C)C)cc4)[C@@H]3C2)cc1 | . | . | .
COc1cccc(NC(=O)N(C)C[C@H]2OCc3cnnn3CCCC(=O)N([C@@H](C)CO)C[C@H]2C)c1 | . | . | .
C[C@@H]1CN([C@H](C)CO)C(=O)Cc2cc(NC(=O)Nc3ccc4c(c3)OCO4)ccc2O[C@@H]1CN(C)S(=O)(=O)c1cn(C)cn1 | . | . | .
COc1ccc(NC(=O)Nc2ccc3c(c2)[C@H]2C[C@H](CC(=O)NCc4ccccc4F)O[C@H](CO)[C@H]2O3)cc1 | . | . | .
C[C@H]1CN([C@@H](C)CO)C(=O)Cc2cc(NC(=O)c3ccncc3)ccc2O[C@@H]1CN(C)Cc1ccc(Oc2ccccc2)cc1 | . | . | .
COc1ccc(NC(=O)N[C@@H]2CC[C@H](CCNC(=O)c3ccccc3F)O[C@@H]2CO)cc1 | . | . | .
CO[C@H]1CN(C)C(=O)c2cc(NC(=O)C3CC3)ccc2OC[C@H](C)N(C(=O)c2ccccn2)C[C@H]1C | . | / | /
C[C@@H]1CCCCO[C@H](CN(C)C(=O)Nc2ccc(F)cc2)[C@H](C)CN([C@H](C)CO)C(=O)c2cc(NS(=O)(=O)c3ccc(F)cc3)ccc2O1 | . | . | -87
COc1ccc2c3c([nH]c2c1)[C@H](CO)NCC31CCN(C(=O)Nc2ccc(F)cc2F)CC1 | / | . | .
CC(C)CC#Cc1ccc([C@@H]2[C@H]3CN(C(=O)NC4CCCCC4)CC(=O)N3[C@H]2CO)cc1 | / | . | .
COc1ccc(CN2CC3(CCN(S(=O)(=O)c4ccc(C)cc4)CC3)c3c([nH]c4cc(OC)ccc34)[C@H]2CO)cc1 | / | . | -86
CNC[C@H]1Oc2c(NS(=O)(=O)c3cn(C)cn3)cccc2C(=O)N([C@@H](C)CO)C[C@H]1C | . | . | .
COc1cccc(S(=O)(=O)Nc2ccc3c(c2)[C@@H]2C[C@H](CC(=O)NCc4ccccc4F)O[C@@H](CO)[C@@H]2O3)c1 | . | . | .
C[C@@H]1CCCCO[C@H](CN(C)Cc2ccc(C(F)(F)F)cc2)[C@@H](C)CN([C@H](C)CO)C(=O)c2cc(NC(=O)CCCCCC(=O)Nc3ccccc3N)ccc2O1 | / | . | -93
CCCNC(=O)N(C)C[C@@H]1Oc2ncc(C#Cc3ccncc3)cc2C(=O)N([C@@H](C)CO)C[C@H]1C | . | . | .
CCCN(C)C[C@H]1Oc2cc(C#Cc3cccnc3)ccc2S(=O)(=O)N([C@H](C)CO)C[C@@H]1C | . | . | -82
O=C(N[C@H]1CC[C@H](CC(=O)N2CCCCC2)O[C@H]1CO)c1cccc(F)c1 | . | . | .
C[C@@H]1CCCCO[C@H](CN(C)C(=O)CCC(F)(F)F)[C@@H](C)CN([C@H](C)CO)C(=O)c2cc(NC(=O)Nc3ccc4c(c3)OCO4)ccc2O1 | . | . | -82.6
O=S(=O)(N[C@H]1CC[C@@H](CCn2cc(-c3ccccc3F)nn2)O[C@H]1CO)c1ccc(F)cc1 | / | . | .
CCCc1cn(CC[C@H]2CC[C@@H](NS(=O)(=O)c3ccc(-c4ccccc4)cc3)[C@@H](CO)O2)nn1 | . | . | -93.7
C[C@H]1CN([C@@H](C)CO)C(=O)c2cccc(NC(=O)C3CCOCC3)c2O[C@H]1CN(C)C(=O)Nc1cccc2ccccc12 | . | . | .
COc1cccc(-c2ccc3c(c2)[C@H]2[C@H](CCN2C(=O)Nc2ccccc2OC)[C@H](CO)N3C)c1 | . | . | .
SMILES | Tcruzi prolif | C diff growth | Pf Dd2 growth
C[C@@H]1CCCCO[C@H](CN(C)C(=O)Cc2ccccc2)[C@H](C)CN([C@@H](C)CO)C(=O)c2cc(NC(=O)c3ccccc3)ccc2O1 | . | . | .
N#C[C@@H]1[C@@H](c2ccc(C#CC3CC3)cc2)[C@@H](CO)N1S(=O)(=O)Cc1ccccc1 | . | . | .
COc1cccc(-c2ccc([C@H]3[C@H]4CN(S(=O)(=O)c5cccs5)CCCCN4[C@H]3CO)cc2)c1 | . | . | .
C[C@H](CO)N1C[C@H](C)[C@H](CN(C)Cc2cccc(C(F)(F)F)c2)OCc2ccccc2-c2ccccc2C1=O | / | . | .
COc1ccc(-c2cnc3c(c2)C(=O)N([C@@H](C)CO)C[C@H](C)[C@@H](CN(C)Cc2ccccc2)O3)cc1 | . | . | .
C[C@H](CO)N1C[C@H](C)[C@@H](CN(C)C)Oc2cc(C#Cc3ccc(F)cc3)ccc2S1(=O)=O | . | . | .
C[C@@H]1CCCCO[C@H](CN(C)S(=O)(=O)c2ccc(Cl)cc2)[C@@H](C)CN([C@@H](C)CO)C(=O)c2cc(NC(=O)Nc3cccc4ccccc34)ccc2O1 | . | . | -81
CO[C@H]1CN(C)C(=O)c2ccc(NC(=O)c3ccc(-c4ccccc4)cc3)cc2OC[C@@H](C)NC[C@@H]1C | . | / | -92
O=C(C[C@@H]1CC[C@@H]2[C@H](COC[C@@H](O)CN2C(=O)c2ccccc2F)O1)NCc1ccc(-c2ccccc2)cc1 | / | . | -86
CCC(=O)N(C)C[C@@H]1Oc2ncc(-c3ccccc3C)cc2C(=O)N([C@H](C)CO)C[C@@H]1C | . | . | .
C[C@@H]1CN([C@H](C)CO)C(=O)c2cc(NC(=O)Nc3ccc(C(F)(F)F)cc3)ccc2O[C@@H](C)CCCCO[C@@H]1CN(C)S(=O)(=O)c1cccs1 | . | . | .
CCC(=O)N1CC2(CN(C(=O)Nc3ccc(F)cc3)C2)c2c([nH]c3cc(OC)ccc23)[C@H]1CO | / | . | .
COc1cc(CN2CC3(CCN(C(=O)CN4CCOCC4)CC3)c3c(n(C)c4cc(OC)ccc34)[C@H]2CO)cc(OC)c1 | / | . | .
C[C@H]1CN([C@@H](C)CO)C(=O)c2cccc(NC(=O)C3CCOCC3)c2O[C@@H]1CN(C)Cc1ccc(C(=O)Nc2ccccc2N)cc1 | / | . | .
COc1cccc(NC(=O)N[C@H]2C=C[C@@H](CC(=O)N3CCCCC3)O[C@H]2CO)c1 | . | . | .
COc1ccc(S(=O)(=O)Nc2ccc3c(c2)C(=O)N([C@H](C)CO)C[C@H](C)[C@H](CN(C)C(=O)Nc2ccc4c(c2)OCO4)O3)cc1 | . | . | .
Cc1noc(C)c1S(=O)(=O)Nc1ccc2c(c1)C(=O)N([C@H](C)CO)C[C@@H](C)[C@@H](CN(C)Cc1ccc(C(=O)O)cc1)OCCCC[C@H](C)O2 | . | . | .
C[C@H]1CN([C@@H](C)CO)C(=O)c2cccc(NS(C)(=O)=O)c2O[C@@H]1CN(C)Cc1ccc(-c2ccccc2)cc1 | . | . | -84
O=C(Cc1ccncc1)NCC[C@H]1CC[C@H](NC(=O)C2CC2)[C@@H](CO)O1 | / | . | .
